The values below come from PubChem BioAssay (NCI).

Compounds without any hit were thinned out: in the full panel of roughly 83,000, 20% have a hit.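 Negative percent growth values reflect cell death: -40 means 40% of the cells present at the start died, and -100 means all died.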 A number with no mark means an inactive call. The source made the active and inactive calls. The calls were made as follows: active = growth percent below 10; inactive = the rest.

Test systems include HCT-15 colon; HT29 colon; SNB-75 CNS; SNB-19 CNS; U251 CNS; PC-3 prostate; SK-MEL-5 melanoma; UACC-62 melanoma; LOX IMVI melanoma; SK-MEL-28 melanoma; SK-MEL-2 melanoma; EKVX NSCLC; SN12C renal; UO-31 renal; TK-10 renal; ACHN renal; CAKI-1 renal; CCRF-CEM leukemia; MOLT-4 leukemia.
Experiment in all cases: NCI-60 one-dose screen, 48 h (100 = growth as untreated, 0 = no growth, -100 = all killed)
Common to all, as to details: 10 µM unless noted

As for `CCNNC(=O)[C@@H]1[C@H](c2cc(OC)c(OC)c(OC)c2)c2cc3c(cc2[C@H](O)[C@H]1CO)OCO3`, the growth was 5.4% (active) with HCT-15 colon; -10% (active) with HT29 colon; 30.3% in the assay on SNB-75 CNS; 35.6% with SNB-19 CNS; 12.7% in the assay on U251 CNS; 12.5% in the assay with PC-3 prostate. Further, the growth is -38.8% (active) in the assay on SK-MEL-5 melanoma; 50% in the assay with UACC-62 melanoma; 14.4% in the assay on LOX IMVI melanoma; 55% in the assay with SK-MEL-28 melanoma; 21.6% with SK-MEL-2 melanoma; 44.8% in the assay with EKVX NSCLC. The growth was 24% with SN12C renal; 42% in the assay with UO-31 renal; 41.6% in the assay on TK-10 renal; 28.6% with ACHN renal; 29.3% with CAKI-1 renal; 14.6% in the assay on CCRF-CEM leukemia. Moreover, the growth in the assay with MOLT-4 leukemia is 12.8%.

As for `O=C(Nc1nc(-c2ccccc2Cl)cs1)c1cc(-c2ccccc2)nc2ccc(Cl)cc12`, the growth in the assay with HCT-15 colon is 11.9%; in the assay with HT29 colon it was 85.3%; in the assay on SNB-75 CNS it was 92.9%; in the assay with SNB-19 CNS it was 80.6%; in the assay on U251 CNS, 62.5%; with PC-3 prostate, 73.2%. In addition, the growth was 43.8% in the assay on SK-MEL-5 melanoma; 41.8% in the assay on UACC-62 melanoma; 21.6% in the assay on LOX IMVI melanoma; 70.8% in the assay on SK-MEL-28 melanoma; 69.9% with SK-MEL-2 melanoma; 92.2% in the assay on EKVX NSCLC. The growth is 37.9% with SN12C renal; 52.3% in the assay on UO-31 renal; 88% with TK-10 renal; 84.9% in the assay on ACHN renal; 81.5% in the assay with CAKI-1 renal; 18.8% with CCRF-CEM leukemia. Moreover, the growth in the assay with MOLT-4 leukemia is 25.8%.

Consider `C=C(C)[C@@H]1CC[C@]2(CO)CC[C@]3(C)[C@H](CC[C@@H]4[C@@]5(C)CCCNC(C)(C)[C@@H]5CC[C@]43C)[C@@H]12`, for which the growth was 3.28% (active) in the assay with HCT-15 colon; 2.58% (active) in the assay with HT29 colon; 77.1% in the assay with SNB-75 CNS; 49.6% in the assay with SNB-19 CNS; 7.49% (active) with U251 CNS; 25.6% in the assay with PC-3 prostate. Further, the growth with SK-MEL-5 melanoma is -82.5% (active); with UACC-62 melanoma it was 43.2%; in the assay with LOX IMVI melanoma it was -57.7% (active); in the assay with SK-MEL-28 melanoma it was -65.4% (active); in the assay on SK-MEL-2 melanoma it was 78.8%; in the assay on EKVX NSCLC it was 63.3%. The growth with SN12C renal was 45.9%; with UO-31 renal, 53.8%; with TK-10 renal, 80.8%; in the assay on ACHN renal, 50.2%; in the assay with CAKI-1 renal it was 38.4%; in the assay with CCRF-CEM leukemia, 12.4%. Besides, the growth in the assay with MOLT-4 leukemia is 4.4% (active).

Turning to `COc1cccc(CNCCN2C(=O)c3ccc4c5c(ccc(c35)C2=O)C(=O)N(CCNCc2cccc(OC)c2)C4=O)c1`, the growth in the assay with HCT-15 colon was 9.24% (active); in the assay with HT29 colon it was 2.39% (active); with SNB-75 CNS it was 120%; in the assay on SNB-19 CNS, 84.2%; in the assay with U251 CNS it was 76.9%; in the assay with PC-3 prostate, 78.9%. Further, the growth was 58.8% in the assay with SK-MEL-5 melanoma; 96.8% with UACC-62 melanoma; 59.4% with LOX IMVI melanoma; 120% in the assay on SK-MEL-28 melanoma; 90.4% in the assay with SK-MEL-2 melanoma; 121% with EKVX NSCLC. In addition, the growth in the assay with SN12C renal was 85.7%; in the assay with UO-31 renal, 60.5%; in the assay on TK-10 renal, 99.6%; with ACHN renal, 76.4%; in the assay with CAKI-1 renal, 95.5%; with CCRF-CEM leukemia, -0.889% (active). Moreover, in the assay on MOLT-4 leukemia, the growth is 90.4%.

Regarding `C1=C2CNCC3=Cc4ccc5ccccc5c4OC23Oc2c1ccc1ccccc21`, the growth in the assay with HCT-15 colon is 21.7%; in the assay on HT29 colon, 19.1%; in the assay on SNB-75 CNS it was 34.5%; in the assay on SNB-19 CNS, 59.6%; in the assay on U251 CNS it was 38.9%; in the assay on PC-3 prostate, 39.1%. For the same molecule, the growth with SK-MEL-5 melanoma is 35.6%; in the assay with UACC-62 melanoma, 25.6%; with LOX IMVI melanoma, 18.9%; with SK-MEL-28 melanoma, 46.7%; with SK-MEL-2 melanoma, 51.9%; in the assay on EKVX NSCLC, 66.4%. For the same molecule, the growth in the assay on SN12C renal was 63.2%; in the assay on UO-31 renal it was 36.3%; in the assay on TK-10 renal it was 89.7%; in the assay with ACHN renal it was 37.2%; in the assay with CAKI-1 renal, 31.1%; in the assay with CCRF-CEM leukemia it was 43.3%. Besides, the growth with MOLT-4 leukemia is 45.8%.

On to `C#CC(=O)Nc1cccc2c1cc(C)n2-c1nc2c(c(NCc3ccccc3)n1)CCCC2`, for which the growth in the assay on HCT-15 colon was -74.4% (active); in the assay with HT29 colon, -58.2% (active); with SNB-75 CNS it was -25.6% (active); in the assay with SNB-19 CNS, -71.9% (active); with U251 CNS it was -91.9% (active); in the assay on PC-3 prostate, -56.5% (active). The growth was -96.1% (active) in the assay on SK-MEL-5 melanoma; -73.7% (active) with UACC-62 melanoma; -65.8% (active) in the assay on LOX IMVI melanoma; -58.4% (active) with SK-MEL-28 melanoma; -74.5% (active) in the assay on SK-MEL-2 melanoma; -39.3% (active) in the assay with EKVX NSCLC. Besides, the growth in the assay with SN12C renal was -66.2% (active); in the assay with UO-31 renal it was -76% (active); in the assay with TK-10 renal it was -98.1% (active); in the assay with ACHN renal, -73.6% (active); in the assay on CAKI-1 renal, -43.2% (active); in the assay with CCRF-CEM leukemia it was -26.5% (active). In addition, in the assay with MOLT-4 leukemia, the growth is -33.4% (active).

As to `O=C(/C=C/c1ccc[nH]1)c1ccc(-n2ccc(C(F)(F)F)n2)cc1`, the growth was 86.6% with HCT-15 colon; 97.3% in the assay with HT29 colon; 51.6% in the assay on SNB-75 CNS; 75.5% in the assay with SNB-19 CNS; 20% in the assay with U251 CNS; 8.84% (active) in the assay on PC-3 prostate. The growth in the assay with SK-MEL-5 melanoma is 99.9%; with UACC-62 melanoma, 90.3%; in the assay on LOX IMVI melanoma, 97.1%; in the assay on SK-MEL-28 melanoma it was 103%; in the assay on SK-MEL-2 melanoma it was 95%; with EKVX NSCLC, 79.1%. Also, the growth with SN12C renal was 60.1%; in the assay on UO-31 renal it was -77.1% (active); in the assay with TK-10 renal, 103%; in the assay with ACHN renal, 99.5%; with CAKI-1 renal it was 93.4%; in the assay on CCRF-CEM leukemia, 25.7%. Moreover, the growth with MOLT-4 leukemia is 72.5%.

With `CS(=O)(=O)OCCN(CCOS(C)(=O)=O)c1ccc(/C=N/Nc2ccc([N+](=O)[O-])cc2[N+](=O)[O-])cc1`, the growth in the assay with HCT-15 colon is 100%; with HT29 colon, 85.9%; in the assay with SNB-75 CNS, 77.2%; in the assay on SNB-19 CNS, 82.7%; in the assay with U251 CNS, 76%; with PC-3 prostate it was 67.3%. The growth is 89.2% with SK-MEL-5 melanoma; 78% in the assay on UACC-62 melanoma; 63.5% in the assay on LOX IMVI melanoma; 95.7% in the assay with SK-MEL-28 melanoma; 118% in the assay with SK-MEL-2 melanoma; 81.7% in the assay on EKVX NSCLC. For the same molecule, the growth is 77.6% in the assay with SN12C renal; 88.9% in the assay with UO-31 renal; 112% in the assay on TK-10 renal; 84.6% in the assay with ACHN renal; 70.4% with CAKI-1 renal; 55.5% in the assay with CCRF-CEM leukemia. The growth in the assay with MOLT-4 leukemia was 88.4%.
